In all, about 5,500 compounds went through this assay and about 2,000 (36%) were called active. Inconclusive results (about 18%) are left out. No stated cut-off is given here; in the data, active means normalized growth mostly below about 0.91 (no sharp cut-off); inconclusive means no clear call, values can overlap the other calls; inactive means mostly above about 0.92. The list shows a part of the results.
Experiment: chemical genetic growth profiling, strain panel (AID 1159580);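 further: tested at 20 µM; growth read once vehicle control cultures reached saturation at 30 °C; 1 = growth at the plate median or of vehicle wells; lower values mean less growth of the strain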
Details: growth OD

Measured: normalized growth

COc1c(C(C)C)oc2cc3oc(=O)ccc3cc12
active: S. cerevisiae deletion strains, locus YCL029C, strain bik1, hits give low values 0.839 | S. cerevisiae deletion strains, locus YDL035C, strain GPR1, hits give low values 0.749 | S. cerevisiae deletion strains, locus YDL074C, strain BRE1, hits give low values 0.721 | S. cerevisiae deletion strains, locus YDL192W, strain arf1, hits give low values 0.894 | S. cerevisiae deletion strains, locus YDR162C, strain NBP2, hits give low values 0.826 | S. cerevisiae deletion strains, locus YDR318W, strain mcm21, hits give low values 0.89 | S. cerevisiae deletion strains, locus YDR502C, strain sam2, hits give low values 0.873 | S. cerevisiae deletion strains, locus YGL078C, strain dbp3, hits give low values 0.911 | S. cerevisiae deletion strains, locus YGL086W, strain mad1, hits give low values 0.883 | S. cerevisiae deletion strains, locus YGL248W, strain PDE1, hits give low values 0.869 | S. cerevisiae deletion strains, locus YGR135W, strain pre9, hits give low values 0.779 | S. cerevisiae deletion strains, locus YGR252W, strain gcn5, hits give low values 0.55 | S. cerevisiae deletion strains, locus YHR030C, strain SLT2, hits give low values 0.885 | S. cerevisiae deletion strains, locus YHR129C, strain ARP1, hits give low values 0.901 | S. cerevisiae deletion strains, locus YHR200W, strain rpn10, hits give low values 0.915 | S. cerevisiae deletion strains, locus YIL066C, strain RNR3, hits give low values 0.801 | S. cerevisiae deletion strains, locus YJL095W, strain BCK1, hits give low values 0.722 | S. cerevisiae deletion strains, locus YJR043C, strain POL32, hits give low values 0.764 | S. cerevisiae deletion strains, locus YJR075W, strain HOC1, hits give low values 0.877 | S. cerevisiae deletion strains, locus YKL009W, strain mrt4, hits give low values 0.745 | S. cerevisiae deletion strains, locus YKR001C, strain vps1, hits give low values 0.777 | S. cerevisiae deletion strains, locus YLR330W, strain CHS5, hits give low values 0.874 | S. cerevisiae deletion strains, locus YLR342W, strain FKS1 (second series), hits give low values 0.661 | S. cerevisiae deletion strains, locus YLR418C, strain cdc73, hits give low values 0.703 | S. cerevisiae deletion strains, locus YML032C, strain rad52, hits give low values 0.855 | S. cerevisiae deletion strains, locus YMR223W, strain ubp8, hits give low values 0.9 | S. cerevisiae deletion strains, locus YMR263W, strain SAP30, hits give low values 0.887 | S. cerevisiae deletion strains, locus YNL067W, strain RPL9B, hits give low values 0.862 | S. cerevisiae deletion strains, locus YNL153C, strain GIM3, hits give low values 0.859 | S. cerevisiae deletion strains, locus YNL233W, strain BNI4, hits give low values 0.806 | S. cerevisiae deletion strains, locus YNL271C, strain bni1, hits give low values 0.889 | S. cerevisiae deletion strains, locus YNL298W, strain CLA4, hits give low values 0.802 | S. cerevisiae deletion strains, locus YNL307C, strain MCK1, hits give low values 0.51 | S. cerevisiae deletion strains, locus YNR052C, strain pop2, hits give low values 0.884 | S. cerevisiae deletion strains, locus YOR184W, strain ser1, hits give low values 0.828 | S. cerevisiae deletion strains, locus YPL055C, strain LGE1, hits give low values 0.755 | S. cerevisiae deletion strains, locus YPR163C, strain tif3, hits give low values 0.769 | S. cerevisiae deletion strains, locus YPR167C, strain met16, hits give low values 0.895 | S. cerevisiae deletion strains, strain wtn01, hits give low values 0.887 | S. cerevisiae strains, strain wild type, hits give low values 0.899
inactive: S. cerevisiae deletion strains, locus YBR021W, strain FUR4, hits give low values 0.915 | S. cerevisiae deletion strains, locus YBR229C, strain ROT2, hits give low values 0.987 | S. cerevisiae deletion strains, locus YDL101C, strain DUN1, hits give low values 0.918 | S. cerevisiae deletion strains, locus YDL185W, strain tfp1, hits give low values 0.933 | S. cerevisiae deletion strains, locus YDR101C, strain arx1, hits give low values 0.929 | S. cerevisiae deletion strains, locus YDR388W, hits give low values 0.935 | S. cerevisiae deletion strains, locus YEL061C, strain CIN8, hits give low values 0.933 | S. cerevisiae deletion strains, locus YER110C, hits give low values 0.914 | S. cerevisiae deletion strains, locus YER155C, strain BEM2, hits give low values 0.972 | S. cerevisiae deletion strains, locus YER167W, strain BCK2, hits give low values 0.921 | S. cerevisiae deletion strains, locus YHR079C, strain IRE1 (second series), hits give low values 0.954 | S. cerevisiae deletion strains, locus YHR094C, strain hxt1, hits give low values 0.967 | S. cerevisiae deletion strains, locus YIL073C, strain SPO22, hits give low values 0.838 | S. cerevisiae deletion strains, locus YIL125W, strain kgd1, hits give low values 0.971 | S. cerevisiae deletion strains, locus YIR030C, strain dcg1, hits give low values 0.941 | S. cerevisiae deletion strains, locus YJL134W, strain LCB3, hits give low values 0.983 | S. cerevisiae deletion strains, locus YJL168C, strain set2, hits give low values 0.957 | S. cerevisiae deletion strains, locus YJL187C, strain SWE1 (second series), hits give low values 0.883 | S. cerevisiae deletion strains, locus YKL068W, hits give low values 0.965 | S. cerevisiae deletion strains, locus YKL085W, strain MDH1 (second series), hits give low values 0.958 | S. cerevisiae deletion strains, locus YKL085W, strain MDH1, hits give low values 0.958 | S. cerevisiae deletion strains, locus YLR039C, strain RIC1, hits give low values 0.944 | S. cerevisiae deletion strains, locus YLR058C, strain SHM2, hits give low values 0.932 | S. cerevisiae deletion strains, locus YLR102C, strain apc9, hits give low values 0.946 | S. cerevisiae deletion strains, locus YLR262C, strain YPT6, hits give low values 0.971 | S. cerevisiae deletion strains, locus YLR268W, strain sec22, hits give low values 0.888 | S. cerevisiae deletion strains, locus YLR371W, strain rom2, hits give low values 0.951 | S. cerevisiae deletion strains, locus YML016C, strain PPZ1, hits give low values 0.958 | S. cerevisiae deletion strains, locus YML124C, strain tub3, hits give low values 0.96 | S. cerevisiae deletion strains, locus YMR078C, strain ctf18, hits give low values 0.945 | S. cerevisiae deletion strains, locus YMR307W, strain GAS1, hits give low values 0.743 | S. cerevisiae deletion strains, locus YNL250W, strain rad50, hits give low values 0.932 | S. cerevisiae deletion strains, locus YOL012C, strain htz1 1.16 | S. cerevisiae deletion strains, locus YOL147C, strain pex11, hits give low values 0.935 | S. cerevisiae deletion strains, locus YOR061W, strain CKA2, hits give low values 0.91 | S. cerevisiae deletion strains, locus YOR069W, strain VPS5, hits give low values 0.967 | S. cerevisiae deletion strains, locus YOR136W, strain idh2, hits give low values 0.943 | S. cerevisiae deletion strains, locus YOR144C, strain elg1, hits give low values 0.963 | S. cerevisiae deletion strains, locus YOR316C, strain cot1, hits give low values 0.957 | S. cerevisiae deletion strains, locus YPR119W, strain clb2, hits give low values 0.957 | S. cerevisiae deletion strains, locus YPR141C, strain kar3, hits give low values 0.952

— PubChem BioAssay AID1159580 (chemical genetic matrix, 2015)
